Assay results as given in the supplement of paper PMC10646978.
± gives the standard deviation.

Legend:
Details in all cases: modulator concentration 10 µM
[1] = system: RAW-Dual (murine macrophage reporter line); test: NF-kB reporter (SEAP) activity fold change vs agonist alone; higher = enhanced NF-kB activity
Method in brief: (§1)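 Compound reached 10 μM final in each well by pin transfer, onto RAW-Dual murine macrophage reporter cells seeded at 50 000 per well in 384-well plates. After 1 hour at 37 °C, the cells were stimulated overnight with a PRR agonist. SEAP in the supernatant was read with QUANTI-Blue at 620 nm absorbance for NF-κB, and Lucia luciferase was read with QUANTI-Luc luminescence for IRF. Each signal was turned into fold change against the mean agonist-only control on the same plate, and two replicate plates were averaged with propagated errors.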

[2] = system: RAW-Dual (murine macrophage reporter line); test: IRF reporter (Lucia luciferase) activity fold change vs agonist alone; higher = enhanced IRF activity
Method in brief: as §1

[3] = system: RAW-Dual (murine macrophage reporter line); test: viability score (confluency relative to resting cells, overnight) (fraction); higher = more viable, active = viable (0.7 or more)
Method in brief: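 A compound met the cutoff when both of two confluency masks exceeded 70% of resting cells. Those masks were made with IncuCyte software from IncuCyte images of RAW-Dual macrophages treated overnight at 10 μM final. This is the basis of the viability score, which is confluency relative to resting cells.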

[4] = agonist: CpG ODN 1826 0.5 ug/mL

Row | SMILES | NF-kB reporter [1, 4] | NF-kB reporter ([1]; agonist: LPS 0.1 ug/mL) | NF-kB reporter ([1]; agonist: MPLA […]) | IRF reporter ([2]; agonist: 3'3'-cGAMP 10 ug/mL) | IRF reporter ([2]; agonist: LPS 0.1 ug/mL) | IRF reporter ([2]; agonist: MPLA […]) | viability score [3]
1 | CC1CCN(c2cc(N3CCNCC3)ncn2)CC1 | 0.972 ± 0.32 | 1.08 ± 0.054 | 1.02 ± 0.069 | 0.932 ± 0.032 | 1.11 ± 0.17 | 1.26 ± 0.26 | 0.997 (active)
2 | CC(=O)Oc1ccc2occ(C(=O)c3cccs3)c2c1 | 0.844 ± 0.099 | 0.964 ± 0.13 | 1.19 ± 0.14 | 0.836 ± 0.039 | 1.17 ± 0.074 | 1.26 ± 0.18 | 1.02 (active)
3 | COc1ccc(C2Nc3ccc(C(=O)c4ccccc4)cc3NC3=C2C(=O)CCC3)c(OC)c1 (configuration not stated) | 0.77 ± 0.06 | 0.844 ± 0.04 | 1.08 ± 0.095 | 0.933 ± 0.047 | 1.41 ± 0.11 | 1.58 ± 0.17 | 1.01 (active)
4 | CCN(CC)CCCC(C)Nc1c2ccc(Cl)cc2nc2ccc(OC)cc12 (configuration not stated) [Prestw-318] | 0.0785 ± 0.011 | 0.167 ± 0.04 | 0.447 ± 0.051 | 0.0346 ± 0.0049 | 1.19 ± 0.22 | 0.939 ± 0.22 | 0.825 (active)
5 | CCOC(=O)C1CCN(C(=O)c2ccc(C#CC(C)(C)O)cc2)CC1 | 0.747 ± 0.063 | 0.845 ± 0.041 | 1.1 ± 0.1 | 0.91 ± 0.048 | 1.34 ± 0.077 | 1.46 ± 0.12 | 1.01 (active)
6 | Cc1ccc(C(=O)c2cc(O)c(O)c([N+](=O)[O-])c2)cc1 | 0.889 ± 0.078 | 1.09 ± 0.056 | 1.07 ± 0.049 | 0.871 ± 0.048 | 0.917 ± 0.081 | 0.946 ± 0.075 | 0.995 (active)
7 | Cc1noc(C)c1CN1CCC(C(F)(F)F)CC1.Cl | 0.908 ± 0.048 | 0.947 ± 0.081 | 1.1 ± 0.066 | 1.09 ± 0.072 | 1.32 ± 0.29 | 1.6 ± 0.52 | 0.937 (active)
8 | Cc1cccc2sc(NNC(=O)c3ccc(S(=O)(=O)N4CCc5ccccc5C4)cc3)nc12 | 0.923 ± 0.093 | 0.973 ± 0.063 | 0.93 ± 0.079 | 0.929 ± 0.067 | 1.2 ± 0.2 | 0.93 ± 0.11 | 0.995 (active)
9 | O=C(NC1CCOCC1)N1CCOC(c2cc(Cl)cc(Cl)c2)C1 (configuration not stated) | 0.83 ± 0.036 | 1.05 ± 0.083 | 1.09 ± 0.06 | 0.971 ± 0.045 | 1.35 ± 0.27 | 1.54 ± 0.52 | 0.968 (active)
10 | COc1ccc(OC)c(-c2csc(NC(=O)Cc3ccc(F)cc3)n2)c1 | 0.902 ± 0.097 | 0.944 ± 0.069 | 1.12 ± 0.1 | 1.1 ± 0.078 | 1.2 ± 0.18 | 1.38 ± 0.36 | 0.998 (active)
11 | CS(=O)(=O)N1CCN(Cc2cc3nc(-c4cccc5[nH]ncc45)nc(N4CCOCC4)c3s2)CC1 | 0.179 ± 0.029 | 2.63 ± 0.34 | 2.94 ± 0.17 | 0.151 ± 0.0092 | 1.4 ± 0.24 | 1.33 ± 0.17 | 0.888 (active)
12 | COc1ccc(-c2cc(=O)oc3cc(OCc4cc5c(cc4Cl)OCO5)ccc23)cc1 | 0.738 ± 0.058 | 0.829 ± 0.13 | 1.08 ± 0.11 | 0.983 ± 0.053 | 1.17 ± 0.068 | 1.16 ± 0.15 | 1.01 (active)
13 | COC(=O)C1C(O)CCC2CN3CCc4c([nH]c5ccccc45)C3CC21.Cl (configuration not stated) | 1.19 ± 0.28 | 0.917 ± 0.076 | 0.906 ± 0.058 | 0.92 ± 0.1 | 1.15 ± 0.25 | 1.23 ± 0.15 | 0.995 (active)
14 | Br.O=S(=O)(c1ccc(-c2csc(Nc3ccc(Br)cc3)n2)cc1)N1CCCCC1 | 0.859 ± 0.072 | 1.08 ± 0.088 | 0.988 ± 0.034 | 0.938 ± 0.16 | 1.01 ± 0.042 | 0.926 ± 0.11 | 1 (active)
15 | COc1ccc(-c2csc(NC(=O)CCc3ccccc3)c2C(=O)O)cc1 | 0.697 ± 0.1 | 0.809 ± 0.072 | 1.04 ± 0.15 | 0.957 ± 0.046 | 1.51 ± 0.12 | 1.63 ± 0.14 | 1.02 (active)
16 | O=C(NCCN1CCN(c2ccc(Cl)cc2)CC1)c1ccno1 | 0.933 ± 0.071 | 0.992 ± 0.082 | 2 ± 0.72 | 1.01 ± 0.05 | 1.24 ± 0.26 | 1.36 ± 0.49 | 0.96 (active)
17 | CC1CCc2c(oc3ccc(NS(=O)(=O)c4ccc(F)cc4)cc23)C1 (configuration not stated) | 0.607 ± 0.1 | 0.626 ± 0.075 | 0.918 ± 0.032 | 0.853 ± 0.035 | 0.643 ± 0.11 | 1.76 ± 0.23 | 0.144 (inactive)
18 | CN1CC(c2ccccc2)OC1=O (configuration not stated) | 1.06 ± 0.17 | 0.949 ± 0.083 | 1.08 ± 0.093 | 1.07 ± 0.033 | 1.32 ± 0.2 | 1.29 ± 0.23 | 1 (active)
19 | CCOC(=O)c1cc(-c2ccccc2)sc1NC(=O)C(C)(C)C | 0.798 ± 0.068 | 0.907 ± 0.055 | 1.2 ± 0.17 | 0.945 ± 0.055 | 1.3 ± 0.093 | 1.44 ± 0.17 | 1.02 (active)
20 | Cc1ccc(-n2ncc3c(SCC(=O)NC(C)(C)C)ncnc32)c(C)c1 | 1.01 ± 0.082 | 1.16 ± 0.1 | 1.05 ± 0.047 | 0.644 ± 0.026 | 0.95 ± 0.048 | 1.22 ± 0.18 | 0.996 (active)
21 | CC1=CCC(C2Nc3ccccc3-c3nnc(SCc4ccc(C)cc4)nc3O2)CC1 (configuration not stated) | 1.05 ± 0.13 | 1 ± 0.057 | 0.881 ± 0.053 | 0.978 ± 0.053 | 1.5 ± 0.1 | 1.22 ± 0.15 | 1.01 (active)
22 | COc1ccc(C(=O)Nc2nc(C)c(C)s2)cc1OC | 0.904 ± 0.093 | 1.02 ± 0.056 | 0.994 ± 0.064 | 0.981 ± 0.024 | 1.55 ± 0.26 | 1.16 ± 0.27 | 1.01 (active)
23 | COc1ccc(CNC2CCCc3ccccc32)cc1OC (configuration not stated) | 0.648 ± 0.24 | 1.1 ± 0.09 | 0.981 ± 0.11 | 0.713 ± 0.026 | 1.12 ± 0.14 | 1.5 ± 0.29 | 0.508 (inactive)
24 | O=C1C(CCS(=O)c2ccccc2)C(=O)N(c2ccccc2)N1c1ccccc1 (configuration not stated) | 0.833 ± 0.042 | 0.955 ± 0.076 | 0.954 ± 0.056 | 1.01 ± 0.068 | 1.22 ± 0.2 | 1.31 ± 0.44 | 1.02 (active)
25 | Cn1cc(-c2cc(CNC(=O)c3cncc(Br)c3)ccn2)cn1 | 0.92 ± 0.041 | 1.05 ± 0.1 | 1.15 ± 0.065 | 0.872 ± 0.057 | 1.1 ± 0.17 | 1.3 ± 0.41 | 0.943 (active)
26 | C1=CC2CC1CC2CN1CCC(N2CCCCC2)CC1 (configuration not stated) | 0.089 ± 0.0093 | 0.949 ± 0.072 | 1.26 ± 0.13 | 0.578 ± 0.038 | 1.69 ± 0.099 | 1.79 ± 0.17 | 0.989 (active)
